{
  "source": "the supplement of paper PMC10720658",
  "note": "± gives the standard deviation of the averaged measurements.",
  "data": [
    {"system": "AEK1 (Tb927.3.2440)", "assay": "percent reduction in TR-FRET probe signal relative to DMSO control; higher = stronger displacement of ATP-site probe (binding)", "settings": "1 µM; incubation time 1 h", "units": {"percent reduction in TR-FRET probe signal": "%"}, "values": [
      {"smiles": "O=C(NCCCNc1nc(Nc2cccc(NC(=O)N3CCCC3)c2)ncc1I)c1cccs1", "percent reduction in TR-FRET probe signal": "-0.457 ± 1.2"},
      {"smiles": "CCN1CCN(Cc2ccc(C(=O)Nc3ccc(C)c(Oc4ccc5c(c4)CC(=O)N5)c3)cc2C(F)(F)F)CC1", "percent reduction in TR-FRET probe signal": "-7.33 ± 8.7"},
      {"smiles": "C=CCc1ccc(O)c(-c2ccc(O)c(CC=C)c2)c1", "note": "[Honokiol]", "percent reduction in TR-FRET probe signal": "1.65 ± 8.9"},
      {"smiles": "CCn1c(N)c(C(=O)NC)c(=O)c2ccc(C#C[C@@](C)(O)COC)nc21", "percent reduction in TR-FRET probe signal": "10.3 ± 4.8"},
      {"smiles": "O=c1c(O)c(-c2ccc(O)c(O)c2)oc2cc(O)cc(O)c12", "note": "[Quercetin]", "percent reduction in TR-FRET probe signal": "8.35 ± 5.3"},
      {"smiles": "Cc1ccc(NC(=O)c2cccc(N(C)C)c2)cc1NC(=O)c1ccc(O)cc1", "percent reduction in TR-FRET probe signal": "-8.68 ± 4"},
      {"smiles": "Cl.Cl.Fc1cc(-c2cccc3ncc(-c4cnn(C5CCNCC5)c4)nc23)cc(F)c1CN1CCOCC1", "percent reduction in TR-FRET probe signal": "10.7 ± 13"},
      {"smiles": "Nc1cc(C(F)(F)F)c(-c2cc(N3CCOCC3)nc(N3CCOCC3)n2)cn1", "note": "[BKM120 (NVP-BKM120, Buparlisib)]", "percent reduction in TR-FRET probe signal": "8.62 ± 16"},
      {"smiles": "Cc1ccccc1CN1C2=NCCN2C(=O)C2=C1CCN(Cc1ccccc1)C2", "note": "[TIC10 Analogue]", "percent reduction in TR-FRET probe signal": "-7.4 ± 3.3"},
      {"smiles": "C[C@@H]1COC(Nc2ccc3ncnc(Nc4ccc(OCc5nccs5)c(Cl)c4)c3c2)=N1", "note": "[Varlitinib]", "percent reduction in TR-FRET probe signal": "11.3 ± 2.9"},
      {"smiles": "O=C1Nc2ccccc2/C1=C1\\Nc2ccccc2C1=O", "note": "[Indirubin]", "percent reduction in TR-FRET probe signal": "-2.5 ± 6.6"},
      {"smiles": "Cc1cc(NC(=O)c2cccc(NC(=O)/C=C/CN(C)C)c2)ccc1Nc1nccc(-c2cccnc2)n1", "percent reduction in TR-FRET probe signal": "-7.17 ± 15"},
      {"smiles": "C[C@@H](NC(=O)c1ncnc(N)c1Cl)c1ncc(C(=O)Nc2cc(C(F)(F)F)c(Cl)cn2)s1", "percent reduction in TR-FRET probe signal": "-3.59 ± 11"},
      {"smiles": "CC(C)c1cnn2c(NCc3ccccc3)cc(NCCCCCCN)nc12.Cl", "percent reduction in TR-FRET probe signal": "-3.89 ± 4.8"},
      {"smiles": "CN1CC[C@H](c2c(O)cc(O)c3c(=O)cc(-c4ccccc4Cl)oc23)[C@H](O)C1.Cl", "note": "[Flavopiridol HCl]", "percent reduction in TR-FRET probe signal": "-6.15 ± 9.4"},
      {"smiles": "Cn1cc(-c2ccc3nnc(C(F)(F)c4ccc5ncccc5c4)n3n2)cn1", "percent reduction in TR-FRET probe signal": "-0.537 ± 18"},
      {"smiles": "CCOc1ccn(-c2ccc(F)cc2)c(=O)c1C(=O)Nc1ccc(Oc2ccnc(N)c2Cl)c(F)c1", "percent reduction in TR-FRET probe signal": "-0.77 ± 15"},
      {"smiles": "Cn1cc(-c2[nH]c3cc(NC(=O)[C@H](N)C4CCCCC4)cc4c3c2C=NNC4=O)cn1", "percent reduction in TR-FRET probe signal": "76.9 ± 6.5"},
      {"smiles": "CCC[C@H](NC(=O)/C(C#N)=C/c1cccc(Br)n1)c1ccccc1", "note": "[Degrasyn (WP1130)]", "percent reduction in TR-FRET probe signal": "2.37 ± 17"},
      {"smiles": "COc1cc(Nc2ncc(F)c(Nc3ccc4c(n3)NC(=O)C(C)(C)O4)n2)cc(OC)c1OC.O=S(=O)(O)c1ccccc1", "percent reduction in TR-FRET probe signal": "85.4 ± 8"},
      {"smiles": "CNC(=O)c1cc(COc2nnc(Nc3ccc(Cl)cc3)c3ccoc23)ccn1", "note": "[Telatinib]", "percent reduction in TR-FRET probe signal": "-1.95 ± 4.8"},
      {"smiles": "CC(C)(C)c1cnc(CSc2cnc(NC(=O)C3CCNCC3)s2)o1", "percent reduction in TR-FRET probe signal": "-4.82 ± 4.6"},
      {"smiles": "Nc1ncnc2c1c(-c1cnc3[nH]ccc3c1)nn2C1CCCC1", "percent reduction in TR-FRET probe signal": "21.6 ± 20"},
      {"smiles": "O=C1c2ccc(Nc3ccc(F)cc3F)cc2CCc2ccc(OC[C@H](O)CO)cc21", "note": "[Skepinone-L]", "percent reduction in TR-FRET probe signal": "-1.27 ± 10"},
      {"smiles": "S=C(NCc1ccc2c(c1)OCO2)N1CCN(c2ncnc3c2oc2ccccc23)CC1", "note": "[Amuvatinib (MP-470)]", "percent reduction in TR-FRET probe signal": "3.8 ± 9.9"},
      {"smiles": "Cn1cc(C=C2C(=O)Nc3cccnc32)c2ccccc21", "percent reduction in TR-FRET probe signal": "-3.06 ± 6"},
      {"smiles": "CCc1ccc(/C=C2/SC(=S)NC2=O)cc1", "percent reduction in TR-FRET probe signal": "-1.24 ± 9.7"},
      {"smiles": "Cc1ccc(S(=O)(=O)/C=C/C#N)cc1", "percent reduction in TR-FRET probe signal": "-7.27 ± 4.2"},
      {"smiles": "CN(C[C@@H]1COCCO1)S(=O)(=O)Nc1ccc2ccc3ncc(-c4cnn(C)c4)cc3c(=O)c2c1", "percent reduction in TR-FRET probe signal": "7.88 ± 10"},
      {"smiles": "Cc1nc(Nc2n[nH]c3c2CN(C(=O)N[C@H](CN(C)C)c2ccccc2)C3(C)C)c2sccc2n1", "percent reduction in TR-FRET probe signal": "61.8 ± 9.6"},
      {"smiles": "Cc1c(CN2CCN(C(=O)[C@H](C)O)CC2)sc2c(N3CCOCC3)nc(-c3cnc(N)nc3)nc12", "percent reduction in TR-FRET probe signal": "0.467 ± 7.8"},
      {"smiles": "COc1ccccc1-c1cc(Nc2cccc(CS(N)(=O)=O)c2)ncn1", "percent reduction in TR-FRET probe signal": "-8.94 ± 6.4"},
      {"smiles": "COC(=O)Nc1ccc(-c2nc(N3CCOCC3)c3cnn(C4CCN(C(=O)OC)CC4)c3n2)cc1", "percent reduction in TR-FRET probe signal": "-6.41 ± 11"},
      {"smiles": "CCC(=O)Nc1cccc(Oc2nc(Nc3ccc(N4CCN(C)CC4)cc3OC)ncc2Cl)c1", "percent reduction in TR-FRET probe signal": "-15.7 ± 6.4"},
      {"smiles": "O=C(O)CCC(=O)Nc1ccc(Br)cn1", "note": "[Bikinin]", "percent reduction in TR-FRET probe signal": "-3.76 ± 0.8"}
    ]}
  ]
}
